Laboratory results published in PubChem BioAssay (EPA / NIEHS).
Some structures have more than one record in an assay (separate samples or runs), and their calls can disagree. Active and inactive are the calls of the source. Rule for the calls: active = hit-call score of the fitted dose curve at least 0.9, where 1 is the maximum; inactive = score below 0.9.

What follows are compounds tested on Vascular cell adhesion molecule 1 (VCAM1), VCAM1 (gene 7412) (assay: BSK_4H_VCAM1: BioMAP Diversity Plus: 4H Assay for Vascular cell adhesion molecule 1 (VCAM1) Biomarker Activity (AID 2283033;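 for outcome: cell-surface VCAM-1 protein measured by ELISA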)). Details: primary human endothelial cells (HUVEC); actives raise or lower the signal.
Outline: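 Primary human umbilical vein endothelial cells were exposed to chemicals for 24 h, after which VCAM-1 was quantified by ELISA. Responses were fitted bidirectionally against DMSO as negative control and activity baseline.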

Compound	outcome	AC50
N#Cc1ccc(CC(=NNC(=O)Nc2ccc(OC(F)(F)F)cc2)c2cccc(C(F)(F)F)c2)cc1	inactive	–
O=[N+]([O-])c1cc(C(F)(F)F)ccc1Cl	inactive	–
BrC1CCC(Br)C(Br)CCC(Br)C(Br)CCC1Br (stereo unspecified)	–	2.95 µM (active)
CC(=O)[C@H]1CC[C@H]2[C@@H]3CC=C4C[C@@H](O)CC[C@]4(C)[C@H]3CC[C@]12C	inactive	–
CCn1c2ccccc2c2cc(N)ccc21	inactive	–
COc1cc(C=O)ccc1OC(=O)C(C)C	inactive	–
CCc1c(C)cc(N)c(CC)c1N	inactive	–
c1ccc2sc(SN(C3CCCCC3)C3CCCCC3)nc2c1	–	5.45 µM (active)
O=C(O)c1ccc([N+](=O)[O-])cc1	inactive	–
CC[Si](OC(C)=O)(OC(C)=O)OC(C)=O	inactive	0.195 µM (active)
CC1CCC(C(C)CS)CC1S (stereo unspecified)	–	29.1 µM (active)
O=C(O)C[C@H](O)C[C@H](O)/C=C/c1c(C2CC2)nc2ccccc2c1-c1ccc(F)cc1	inactive	–
c1ccc2c(c1)c1cccc3ccc4cccc2c4c31	inactive	–
O=C1OC2(c3cc(Br)c(O)c(Br)c3Oc3c2cc(Br)c(O)c3Br)c2c(Cl)c(Cl)c(Cl)c(Cl)c21	–	4.23 µM (active)
CNC[C@H](O)c1cccc(O)c1	inactive	–
Cc1ccc2n[nH]nc2c1	inactive	–
COC(=O)c1ccc(C)cc1	inactive	–
CC(C)Oc1ccccc1O	inactive	–
O=C=NC1CCC(CC2CCC(N=C=O)CC2)CC1 (stereo unspecified)	inactive	–
O=P(c1ccccc1)(c1ccccc1)c1ccccc1	inactive	–
CN(CCOc1ccc(CC2SC(=O)NC2=O)cc1)c1ccccn1 (stereo unspecified)	–	8.46 µM (active)
CC(=O)Nc1ccccc1O	inactive	–
CCCCCCCCCC=O	inactive	–
CCCCC/C=C/C=C/C=O	–	33.3 µM (active)
CCCCCCCCC=O	inactive	–

The compounds below were run on Interferon-gamma inducible Protein 10 (IP10), CXCL10 (gene 3627) (assay: BSK_BE3C_IP10: BioMAP Diversity Plus: BE3C Assay for Interferon-gamma inducible Protein 10 (IP10) Biomarker Activity (AID 2283034)). Details: primary human bronchial epithelial cells; actives raise or lower the signal.
Outline: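 Human primary bronchial epithelial cells were exposed to chemicals for 24 hours, after which IP-10 levels were measured by ELISA. Data were fitted bidirectionally against DMSO, which served as the negative control and activity baseline.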

Compound	outcome	AC50
N#Cc1ccc(CC(=NNC(=O)Nc2ccc(OC(F)(F)F)cc2)c2cccc(C(F)(F)F)c2)cc1	inactive	–
O=[N+]([O-])c1cc(C(F)(F)F)ccc1Cl	inactive	–
BrC1CCC(Br)C(Br)CCC(Br)C(Br)CCC1Br (stereo unspecified)	–	1.55 µM (active)
CC(=O)[C@H]1CC[C@H]2[C@@H]3CC=C4C[C@@H](O)CC[C@]4(C)[C@H]3CC[C@]12C	inactive	–
CCn1c2ccccc2c2cc(N)ccc21	inactive	–
COc1cc(C=O)ccc1OC(=O)C(C)C	inactive	–
CCc1c(C)cc(N)c(CC)c1N	inactive	–
c1ccc2sc(SN(C3CCCCC3)C3CCCCC3)nc2c1	–	2.67 µM (active)
O=C(O)c1ccc([N+](=O)[O-])cc1	inactive	–
CC[Si](OC(C)=O)(OC(C)=O)OC(C)=O	inactive	–
CC1CCC(C(C)CS)CC1S (stereo unspecified)	–	30.7 µM (active)
O=C(O)C[C@H](O)C[C@H](O)/C=C/c1c(C2CC2)nc2ccccc2c1-c1ccc(F)cc1	inactive	–
c1ccc2c(c1)c1cccc3ccc4cccc2c4c31	inactive	–
O=C1OC2(c3cc(Br)c(O)c(Br)c3Oc3c2cc(Br)c(O)c3Br)c2c(Cl)c(Cl)c(Cl)c(Cl)c21	–	0.818 µM (active)
CNC[C@H](O)c1cccc(O)c1	inactive	–
Cc1ccc2n[nH]nc2c1	inactive	–
COC(=O)c1ccc(C)cc1	inactive	–
CC(C)Oc1ccccc1O	inactive	–
O=C=NC1CCC(CC2CCC(N=C=O)CC2)CC1 (stereo unspecified)	inactive	–
O=P(c1ccccc1)(c1ccccc1)c1ccccc1	inactive	–
CN(CCOc1ccc(CC2SC(=O)NC2=O)cc1)c1ccccn1 (stereo unspecified)	–	11 µM (active)
CC(=O)Nc1ccccc1O	inactive	–
CCCCCCCCCC=O	–	20 µM (active)
CCCCC/C=C/C=C/C=O	–	28.4 µM (active)
CCCCCCCCC=O	inactive	–

Each compound was assayed on Monokine induced gamma interferon (MIG), CXCL9 (gene 4283) (assay: BSK_BE3C_MIG: BioMAP Diversity Plus: BE3C Assay for Monokine induced gamma interferon (MIG) Biomarker Activity (AID 2283035;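 for outcome: MIG protein measured by ELISA in BE3C cultures after 24 h of dosing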)). Details: primary human bronchial epithelial cells; actives raise or lower the signal.
Outline: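 Primary human bronchial epithelial cells treated for 24 h; MIG levels measured by ELISA, fitted bidirectionally versus DMSO. Parallel SRB total-protein staining assessed cytotoxicity.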

Compound	outcome	AC50
N#Cc1ccc(CC(=NNC(=O)Nc2ccc(OC(F)(F)F)cc2)c2cccc(C(F)(F)F)c2)cc1	inactive	–
O=[N+]([O-])c1cc(C(F)(F)F)ccc1Cl	inactive	–
BrC1CCC(Br)C(Br)CCC(Br)C(Br)CCC1Br (stereo unspecified)	inactive	–
CC(=O)[C@H]1CC[C@H]2[C@@H]3CC=C4C[C@@H](O)CC[C@]4(C)[C@H]3CC[C@]12C	inactive	–
CCn1c2ccccc2c2cc(N)ccc21	inactive	–
COc1cc(C=O)ccc1OC(=O)C(C)C	inactive	–
CCc1c(C)cc(N)c(CC)c1N	inactive	–
c1ccc2sc(SN(C3CCCCC3)C3CCCCC3)nc2c1	inactive	–
O=C(O)c1ccc([N+](=O)[O-])cc1	inactive	–
CC[Si](OC(C)=O)(OC(C)=O)OC(C)=O	inactive	–
CC1CCC(C(C)CS)CC1S (stereo unspecified)	–	35.4 µM (active)
O=C(O)C[C@H](O)C[C@H](O)/C=C/c1c(C2CC2)nc2ccccc2c1-c1ccc(F)cc1	inactive	–
c1ccc2c(c1)c1cccc3ccc4cccc2c4c31	inactive	–
O=C1OC2(c3cc(Br)c(O)c(Br)c3Oc3c2cc(Br)c(O)c3Br)c2c(Cl)c(Cl)c(Cl)c(Cl)c21	–	2.49 µM (active)
CNC[C@H](O)c1cccc(O)c1	inactive	–
Cc1ccc2n[nH]nc2c1	inactive	–
COC(=O)c1ccc(C)cc1	inactive	–
CC(C)Oc1ccccc1O	inactive	–
O=C=NC1CCC(CC2CCC(N=C=O)CC2)CC1 (stereo unspecified)	inactive	–
O=P(c1ccccc1)(c1ccccc1)c1ccccc1	inactive	–
CN(CCOc1ccc(CC2SC(=O)NC2=O)cc1)c1ccccn1 (stereo unspecified)	inactive	–
CC(=O)Nc1ccccc1O	inactive	–
CCCCCCCCCC=O	inactive	–
CCCCC/C=C/C=C/C=O	–	34.3 µM (active)
CCCCCCCCC=O	inactive	–
